# NOMO-1 viab: STK33 inhibitor candidate reducing NOMO-1 cell viability. NOMO-1 AML viability, CellTiter-Glo luminescence, 72 h. inhibition, % (test concentration not listed). hit rate 7.5% among 37,000; in the data active = inhibition above about 80%; inconclusive = no clear call, values can overlap the other calls
# PD-1 reverse act: activators reversing PD-1 mediated T-cell inhibition | primary human CD4 T cells, PD-L1 beads, CellTiter-Glo 96 h | activation, % (no concentration beside the values) | 29,000 tested, under 10 active | AID 2316; call rule not given here;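 note: 0% = median vehicle wells and 100% = positive control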
# STK33 inh: human STK33 kinase inhibition; Q9BYT3; AID 2322; inhibition, % at 12.5 µM; hit rate 0.44% among 27,000; ADP-Glo luminescence, MBP substrate; in the data active = inhibition above about 20%; inconclusive = no clear call, values can overlap the other calls
# Target sequence (Q9BYT3 whole entry, looked up): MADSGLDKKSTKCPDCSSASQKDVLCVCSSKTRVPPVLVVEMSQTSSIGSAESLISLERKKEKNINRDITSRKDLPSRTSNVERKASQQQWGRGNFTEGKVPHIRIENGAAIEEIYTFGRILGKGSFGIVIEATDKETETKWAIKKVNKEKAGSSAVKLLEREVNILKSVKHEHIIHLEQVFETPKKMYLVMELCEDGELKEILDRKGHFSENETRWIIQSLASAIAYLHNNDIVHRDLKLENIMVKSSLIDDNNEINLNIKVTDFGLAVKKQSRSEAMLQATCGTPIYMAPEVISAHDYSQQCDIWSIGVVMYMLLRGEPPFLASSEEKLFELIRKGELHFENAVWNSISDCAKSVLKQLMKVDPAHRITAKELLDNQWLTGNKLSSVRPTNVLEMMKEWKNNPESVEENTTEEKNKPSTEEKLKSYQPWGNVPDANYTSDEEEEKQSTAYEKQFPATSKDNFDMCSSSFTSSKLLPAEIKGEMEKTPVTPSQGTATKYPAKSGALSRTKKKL
# Starred values were filed as active, the others as inactive; ? = inconclusive; · = not tested or not shown; ! = not active in a repeat. The sample as a whole holds a higher share of hits than the screen did.
SMILES,NOMO-1 viab,PD-1 reverse act,STK33 inh
Cc1nn(Cc2cccc(C(=O)Nc3ccccc3F)c2)c(C)c1Cl,-2.0,1.8,0.2
CC/C(=C(\c1ccccc1)c1ccc(OCCN(C)C)cc1)c1ccccc1,95.9*!,1.1,3.1
O=S(=O)(Nc1ncccn1)c1ccc(NC(=S)N2CCN(c3ncccn3)CC2)cc1,2.7,0.1,-3.5
COc1cc(O)c(CC=C(C)C)cc1C(=O)/C=C/c1ccc(O)c(CC=C(C)C)c1,85.9*,-1.5,0.5
CCOC(=O)C1CCN(S(=O)(=O)Cc2ccccc2)C1=O (stereo not drawn),112.0*,-0.4,1.2
Cc1cc(C)c(NC(=O)CN(C)S(=O)(=O)c2ccc(F)cc2)c(C)c1,-4.2,0.3,0.0
O=C1Nc2ccccc2/C1=C\c1c(Cl)[nH]c2ccccc12,97.3*,-1.2,29.1*
C[C@@H]1CCCCO[C@@H](CN(C)Cc2ccc3c(c2)OCO3)[C@@H](C)CN([C@H](C)CO)C(=O)c2cc(NC(=O)Nc3ccc(C(F)(F)F)cc3)ccc2O1,112.9*,-1.8,3.4
O=C(NCCCN1CCCC1=O)Nc1ccc(Br)cc1,-10.6,·,-2.1
CC(C)c1ccc(NCC(O)COc2ccc(Cl)c(Cl)c2)cc1 (stereo not drawn),116.6*,-3.4,·
Cc1ccc(S(=O)(=O)N(C)CC(=O)Nc2cc(Cl)ccc2Oc2ccccc2)cc1,44.6,0.6,1.8
c1ccc(CN2CCN(Cc3ccccc3)C2c2ccco2)cc1,0.5,-0.7,·
Cc1ncc([N+](=O)[O-])n1CC(=O)N(C)c1ccccc1,14.8,1.0,3.7
C[C@@H]1CCCCO[C@@H](CN(C)Cc2ccccc2)[C@@H](C)CN([C@H](C)CO)C(=O)c2cc(NS(=O)(=O)c3ccc(F)cc3)ccc2O1,22.4,-1.2,0.4
COc1cccc(C(=O)NC(c2ccc([N+](=O)[O-])cc2)c2c(O)ccc3ccccc23)c1 (stereo not drawn),113.8*,·,-1.1
Cc1ccc(OCC(=O)Nc2cccc(-c3nc4cc(Cl)ccc4o3)c2C)c(C)c1,14.8,0.1,-2.9
Fc1ccc(C=Nc2ccc3ccccc3c2)cc1,17.3,-1.0,·
C[C@@H]1CN([C@H](C)CO)C(=O)c2cccc(NC(=O)CCCCCC(=O)Nc3ccccc3N)c2O[C@@H]1CN(C)Cc1ccncc1,16.6,2.8,·
COc1cc(C2C(C#N)=C(C)Nc3oc(C)nc32)ccc1OCCN1CCOCC1 (stereo not drawn),38.3,-3.9,·
O=C(NC1CCN(C(=O)c2ccc(Cl)cc2Cl)CC1)c1ccccc1,17.7,1.7,-2.2
CC(=O)Nc1nonc1-c1nc2ccccc2n1Cc1ccccc1Br,115.0*,-3.8,3.7
C[C@@H]1CN([C@@H](C)CO)C(=O)Cc2cc(NC(=O)CCCCCC(=O)Nc3ccccc3N)ccc2O[C@@H]1CN(C)Cc1ccncc1,34.4,-0.1,·
CC(C)=CCc1c2c(c3occ(-c4ccc(O)cc4)c(=O)c3c1O)C=CC(C)(C)O2,106.6*,·,0.7
Cc1ccc(S(=O)(=O)/C(C#N)=C/Nc2cc(C(F)(F)F)cc(C(F)(F)F)c2)cc1,88.7*,-0.4,·
CC(C)NC(=O)Nc1ccc2c(c1)C(=O)N([C@@H](C)CO)C[C@@H](C)[C@H](CN(C)Cc1ccc(C(=O)Nc3ccccc3N)cc1)O2,46.9,-0.3,·
SMILES,NOMO-1 viab,PD-1 reverse act,STK33 inh
O=C(CSc1nnc(-c2ccccc2)n1-c1ccccc1)Nc1c(F)cc(F)cc1Br,1.1,1.4,-2.7
CCc1ccc(CN2CCN(Cc3ccc4c(c3)OCO4)CC2)cc1,32.3,0.4,·
Cc1cc(C)cc(N(C(C)C(=O)Nc2cccc(Cl)c2)S(C)(=O)=O)c1 (stereo not drawn),31.7,-1.5,2.4
COc1cc(O[C@@H]2O[C@H](CO)[C@@H](O)[C@H](O)[C@H]2O)cc2occ(-c3ccc(O)cc3)c(=O)c12,11.5,4.7,-3.5
C[C@H]1CN([C@@H](C)CO)C(=O)c2cccc(N(C)C)c2O[C@H]1CN(C)Cc1ccc(C(F)(F)F)cc1,26.5,-0.1,·
C[C@H]1CN([C@@H](C)CO)C(=O)c2cc(NC(=O)Nc3ccc(C(F)(F)F)cc3)ccc2O[C@H]1CN(C)Cc1ccc2c(c1)OCO2,106.1*,-1.6,0.9
COc1ccc(S(=O)(=O)Nc2ccc3c(c2)C(=O)N([C@@H](C)CO)C[C@@H](C)[C@@H](CN(C)Cc2ccc(C(F)(F)F)cc2)O3)cc1,114.8*,0.5,·
C[C@@H]1CN([C@@H](C)CO)C(=O)Cc2cc(NC(=O)CCCCCC(=O)Nc3ccccc3N)ccc2O[C@@H]1CN(C)Cc1ccccc1,113.2*,-1.0,·
C[C@H](CO)N1C[C@H](C)[C@@H](CN(C)C(=O)Nc2ccc(C(F)(F)F)cc2)Oc2c(NC(=O)c3ccc(-c4nccs4)cc3)cccc2C1=O,22.5,-0.6,·
c1cnc2c(OCc3nc4ccccc4[nH]3)cccc2c1,18.6,-2.0,0.7
C/C=C/C1C2OC3=C(C(=O)OC3(C)O)C(=O)C1(C)C1CC(O)C(C)CC1C2O (stereo not drawn),-9.0,2.9,-4.6
O=C(CCN1C(=O)C2C3C=CC(C4CC34)C2C1=O)Nc1ccc(F)cc1 (stereo not drawn),11.4,2.6,4.7
C[C@H]1CN([C@@H](C)CO)C(=O)c2cc(NC(=O)Nc3cccc4ccccc34)ccc2O[C@H]1CN(C)Cc1ccc(C(F)(F)F)cc1,0.8,2.3,-1.2
COc1cc(C)c2c(c1C=O)Oc1c(c(C)c(O)c3c1C(O)OC3=O)OC2=O (stereo not drawn),0.1,·,14.8
CC1(C)CC[C@]2(C(=O)O)CC[C@]3(C)C(=CCC4[C@@]5(C)CC[C@H](O[C@@H]6O[C@H](C(=O)O)[C@@H](O[C@@H]7O[C@H](CO)[C@@H](O)[C@H](O)[C@H]7O)[C@H](O)[C@H]6O[C@@H]6O[C@H](CO)[C@@H](O)[C@H](O)[C@H]6O)C(C)(C)C5CC[C@]43C)C2C1 (stereo partly drawn),53.7,-0.9,-6.9
N#Cc1cccc(C#N)c1Oc1ccc(S(=O)(=O)NCc2ccco2)cc1,33.2,-0.6,·
O=C(NCc1cccnc1)C(=O)Nc1cccc(Cl)c1Cl,12.2,0.9,-3.5
CCOC(=O)c1ccc(-n2c(C)cc(C=C3C(=O)NC(=S)NC3=O)c2C)cc1,121.0*,-1.6,2.9
CCOC(=O)CSc1ncc(-c2ccccc2)nn1,-22.2,1.1,5.1
O=C(NCCCCCNC(=O)/C(Cc1ccccc1)=N/O)OCc1ccccc1,·,·,-1.8
O=C(c1cc2nc(-c3ccco3)cc(C(F)(F)F)n2n1)N(Cc1ccccc1)Cc1ccccc1,74.5,3.2,·
COc1ccc(CN(C)C[C@H]2Oc3ccc(NC(=O)Nc4ccc(OC)cc4)cc3C(=O)N([C@@H](C)CO)C[C@@H]2C)cc1,12.7,·,·
C[C@@H]1CCCCO[C@@H](CN(C)Cc2ccc(C(=O)Nc3ccccc3N)cc2)[C@@H](C)CN([C@H](C)CO)C(=O)c2cc(NS(=O)(=O)c3ccc(F)cc3)ccc2O1,140.8*,-0.6,·
COc1ccc(CCNC(=O)C(=O)c2c(-c3ccccc3)[nH]c3ccccc23)cc1OC,22.6,-2.1,-1.3
CCn1c(SCc2nc3ccccc3c(=O)[nH]2)nnc1-c1ccccc1C,4.0,1.7,7.6
SMILES,NOMO-1 viab,PD-1 reverse act,STK33 inh
C[C@@H]1CN([C@H](C)CO)C(=O)c2cccc(NC(=O)Nc3ccc(C(F)(F)F)cc3)c2O[C@H]1CN(C)C(=O)NC1CCCCC1,74.8,-6.7,·
C[C@H](CO)N1C[C@H](C)[C@H](CN(C)Cc2ccc(Oc3ccccc3)cc2)Oc2c(NC(=O)c3ccc(-c4nccs4)cc3)cccc2C1=O,112.4*,-2.8,·
Cc1cc(=O)[nH]c(SCCOc2cccc(Br)c2)n1,-15.2,1.0,-2.4
Cc1ccc(S(=O)(=O)Nc2ccc3c(c2)CC(=O)N([C@H](C)CO)C[C@@H](C)[C@@H](CN(C)Cc2ccc(C(=O)Nc4ccccc4N)cc2)O3)cc1,107.4*,0.4,·
N#Cc1ccc(C#N)c(-c2ccccc2)c1,7.0,-0.3,·
C[C@H]1CN([C@@H](C)CO)C(=O)Cc2cc(NC(=O)CCCCCC(=O)Nc3ccccc3N)ccc2O[C@H]1CN(C)Cc1ccc(-c2ccccc2)cc1,142.3*,-3.2,·
